Laboratory results taken from PubChem BioAssay (NCI).
About 79,000 compounds went through this panel and 15% of them were active in at least one assay; those are over-represented in the sample as a whole. The source made the active and inactive calls. Cut-off read from the data, not from the text of the source: active = growth inhibition above about 70%; inactive = the rest.

Experiments:
[1] = NCI Yeast Anticancer Drug Screen. Data for the rad52 strain (AID 147);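 note: 0% = growth of vehicle-treated control cultures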; conditions: S. cerevisiae rad52 mutant growth inhibition, active compounds read high
How it was run: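 Yeast strain carrying a DNA damage repair alteration was exposed to test compounds. Growth inhibition was measured relative to vehicle-treated controls.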

[2] = NCI Yeast Anticancer Drug Screen. Data for the wt1 strain (AID 149);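 note: 0% = growth of vehicle-treated wt1 cultures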; conditions: S. cerevisiae wt1 strain (SPY 50644) growth inhibition, active compounds read high
How it was run: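 The wt1 strain was treated with compounds, and growth was compared with vehicle-treated cultures to give inhibition.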

[3] = NCI Yeast Anticancer Drug Screen. Data for the rad50EPP+ strain (AID 151);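 note: 0% = growth of vehicle-treated control cultures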; conditions: S. cerevisiae rad50 mutant strain, active compounds read high
How it was run: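 Yeast strain carrying rad50 alteration (rad50EPP+) exposed to compounds; growth inhibition measured relative to vehicle-treated controls.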

[4] = NCI Yeast Anticancer Drug Screen. Data for the mgt1 strain (AID 153); conditions: S. cerevisiae mgt1 mutant growth inhibition, active compounds read high
How it was run: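 Yeast mgt1 strain (DNA repair/cell-cycle alteration panel) exposed to compounds; growth inhibition measured relative to vehicle-treated controls.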

[5] = NCI Yeast Anticancer Drug Screen. Data for the rad50 strain (AID 155);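 note: 0% = growth of vehicle-only cultures of the same strain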; conditions: S. cerevisiae rad50 strain growth inhibition, active compounds read high
How it was run: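 Cells are treated with compound, grown, and their growth is then scored against vehicle-only cultures of the same repair-deficient yeast strain.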

[6] = NCI Yeast Anticancer Drug Screen. Data for the mec2-1 strain (AID 157); conditions: S. cerevisiae mec2-1 strain, active compounds read high
How it was run: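 mec2-1 yeast strain, carrying an alteration in DNA damage repair or cell cycle control, was exposed to compounds; growth inhibition was measured relative to vehicle-treated controls.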

[7] = NCI Yeast Anticancer Drug Screen. Data for the rad14 strain (AID 159);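 note: 0% = growth of vehicle-treated control cultures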; conditions: S. cerevisiae rad14 strain growth inhibition, active compounds read high
How it was run: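 Readout: yeast growth inhibition, referenced to vehicle-only cultures. Strain bears a defined alteration in DNA damage repair.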

[8] = NCI Yeast Anticancer Drug Screen. Data for the sgs1 mgt1 strain (AID 161);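 note: 0% = growth of cultures given vehicle only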; conditions: S. cerevisiae sgs1 mgt1 strain, active compounds read high
How it was run: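 This yeast growth screen uses a strain with defined DNA-repair lesions; compound-treated growth is compared with vehicle-treated growth.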

[9] = NCI Yeast Anticancer Drug Screen. Data for the CLN2oe strain (AID 163);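 note: 0% = growth of vehicle-only control cultures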; conditions: S. cerevisiae CLN2oe strain, active compounds read high
How it was run: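 Yeast cells carrying a defined cell-cycle control alteration were exposed to test compounds. Growth inhibition was scored against vehicle-treated control cultures.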

[10] = NCI Yeast Anticancer Drug Screen. Data for the cln2 rad14 strain (AID 165);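 note: 0% = growth equal to vehicle treated cultures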; conditions: S. cerevisiae cln2 rad14 strain, active compounds read high
How it was run: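 Yeast carrying cln2 and rad14 alterations (cell cycle control and DNA damage repair) were exposed to compounds. Growth inhibition was measured against vehicle-treated controls.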

[11] = NCI Yeast Anticancer Drug Screen. Data for the bub3 strain (AID 167); conditions: S. cerevisiae bub3 mutant strain, active compounds read high
How it was run: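 Part of a panel of yeast mutants defective in DNA damage repair or cell cycle regulation. Each strain is grown with compound, and inhibition is calculated relative to solvent-treated cultures.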

[12] = NCI Yeast Anticancer Drug Screen. Data for the wt2 strain (AID 169);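 note: 0% = growth of vehicle-treated yeast cultures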; conditions: S. cerevisiae wt2 strain growth inhibition, active compounds read high
How it was run: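 Yeast cells were exposed to test compounds, and growth inhibition was measured relative to vehicle-treated controls.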

[13] = NCI Yeast Anticancer Drug Screen. Data for the mlh1 strain (AID 171);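 note: 0% = growth of vehicle-treated control cultures of the same strain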; conditions: S. cerevisiae mlh1 strain growth inhibition, active compounds read high
How it was run: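 Yeast carrying a defined genetic alteration in DNA damage repair or cell cycle control were exposed to test compounds. Growth inhibition was measured relative to vehicle-treated controls.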

[14] = NCI Yeast Anticancer Drug Screen. Data for the sgs1 strain (AID 173);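 note: 0% = growth of vehicle-only control cultures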; conditions: S. cerevisiae sgs1 mutant, active compounds read high
How it was run: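 Yeast mutant strains carrying defined defects in DNA damage repair or cell cycle control were exposed to test compounds. Growth inhibition was scored against vehicle-treated controls.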

[15] = NCI Yeast Anticancer Drug Screen. Data for the mlh1 rad18 strain (AID 175); conditions: S. cerevisiae mlh1 rad18 strain growth inhibition, active compounds read high
How it was run: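 Growth inhibition of the yeast strain was measured after compound exposure and expressed relative to vehicle-treated controls. The strain carries defined defects in DNA damage repair.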

[16] = NCI Yeast Anticancer Drug Screen. Data for the rad18 strain (AID 177); conditions: S. cerevisiae rad18 mutant growth inhibition, active compounds read high
How it was run: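 Yeast carrying a defined DNA damage repair alteration were exposed to compounds. Growth inhibition was expressed relative to vehicle-treated controls.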

[17] = at 5.0 µM (retest, dose inferred, filed as 0.5)
[18] = at 50.0 µM (retest, dose inferred, filed as 5.0)

Measured: growth inhibition

O=C1C=C(N2CCN(c3ccccn3)CC2)C(=O)c2c(O)ccc(O)c21
inactive: [1]; at 1.2 µM 3% | [1]; at 3.7 µM 8% | [1]; at 11.0 µM 19% | [1]; at 33.0 µM 33% | [1]; at 100.0 µM 45% | [2]; at 1.2 µM 10% | [2]; at 3.7 µM 13% | [2]; at 11.0 µM 15% | [2]; at 33.0 µM 21% | [2]; at 100.0 µM 26% | [3]; at 1.2 µM -4% | [3]; at 3.7 µM -3% | [3]; at 11.0 µM 4% | [3]; at 33.0 µM 17% | [3]; at 100.0 µM 26% | [4]; at 1.2 µM 5% | [4]; at 3.7 µM 8% | [4]; at 11.0 µM 14% | [4]; at 33.0 µM 20% | [4]; at 100.0 µM 47% | [5]; at 1.2 µM -3% | [5]; at 3.7 µM -8% | [5]; [17] 28% | [5]; at 11.0 µM 0% | [5]; at 33.0 µM 37% | [5]; at 100.0 µM 55% | [6]; at 1.2 µM 7% | [6]; at 3.7 µM 8% | [6]; [17] -17% | [6]; at 11.0 µM 10% | [6]; at 33.0 µM 19% | [6]; at 50.0 µM 65.2% | [6]; at 100.0 µM 27% | [7]; at 1.2 µM 9% | [7]; at 3.7 µM 14% | [7]; at 11.0 µM 29% | [7]; at 33.0 µM 69% | [8]; [17] 8% | [9]; at 1.2 µM 11% | [9]; at 3.7 µM 7% | [9]; at 11.0 µM 13% | [9]; at 33.0 µM 21% | [9]; at 100.0 µM 21% | [10]; [17] -6% | [10]; [18] 15% | [10]; at 50.0 µM 25.9% | [11]; at 1.2 µM 4% | [11]; at 3.7 µM 3% | [11]; [17] 5% | [11]; at 11.0 µM 10% | [11]; at 33.0 µM 23% | [11]; at 100.0 µM 34% | [12]; at 1.2 µM 4% | [12]; at 3.7 µM 9% | [12]; at 11.0 µM 15% | [12]; at 33.0 µM 32% | [12]; at 100.0 µM 52% | [13]; at 1.2 µM 7% | [13]; at 3.7 µM 12% | [13]; at 11.0 µM 21% | [13]; at 33.0 µM 42% | [14]; at 1.2 µM 8% | [14]; at 3.7 µM 11% | [14]; at 11.0 µM 22% | [14]; at 33.0 µM 63% | [15]; [17] 10% | [16]; at 1.2 µM 1% | [16]; at 3.7 µM 4% | [16]; at 11.0 µM 17% | [16]; at 33.0 µM 46% | [16]; at 100.0 µM 68%
active: [5]; [18] 94% | [5]; at 50.0 µM 84.5% | [6]; [18] 84% | [7]; at 100.0 µM 87% | [8]; [18] 91% | [8]; at 50.0 µM 82.7% | [11]; [18] 71% | [11]; at 50.0 µM 88.8% | [13]; at 100.0 µM 75% | [14]; at 100.0 µM 82% | [15]; [18] 94% | [15]; at 50.0 µM 72.5%

Nc1nc2ccc(NCc3ccc(C(=O)NC(CCC(=O)O)C(=O)O)cc3)cc2c(=O)[nH]1 (stereo unspecified)
inactive: [1]; at 1.2 µM -15% | [1]; at 3.7 µM -35% | [1]; at 11.0 µM -21% | [1]; at 33.0 µM 32% | [2]; at 1.2 µM -6% | [2]; at 3.7 µM -17% | [2]; at 11.0 µM -19% | [2]; at 33.0 µM 3% | [2]; at 100.0 µM 55% | [3]; at 1.2 µM 7% | [3]; at 3.7 µM -24% | [3]; at 11.0 µM -9% | [3]; at 33.0 µM -18% | [3]; at 100.0 µM 5% | [4]; at 1.2 µM -14% | [4]; at 3.7 µM -14% | [4]; at 11.0 µM -24% | [4]; at 33.0 µM 0% | [4]; at 100.0 µM 26% | [5]; at 1.2 µM 7% | [5]; at 3.7 µM -19% | [5]; [17] 3% | [5]; at 11.0 µM 9% | [5]; at 33.0 µM 23% | [5]; [18] 18% | [5]; at 50.0 µM 22.1% | [6]; at 1.2 µM -4% | [6]; at 3.7 µM 1% | [6]; [17] -3% | [6]; at 11.0 µM 8% | [7]; at 1.2 µM -20% | [7]; at 3.7 µM -19% | [7]; at 11.0 µM -31% | [7]; at 33.0 µM -5% | [7]; at 100.0 µM 55% | [8]; [17] 21% | [8]; [18] 18% | [8]; at 50.0 µM 25% | [9]; at 1.2 µM 10% | [9]; at 3.7 µM 7% | [9]; at 11.0 µM -5% | [9]; at 33.0 µM 2% | [9]; at 100.0 µM 6% | [10]; [17] 25% | [10]; [18] 25% | [10]; at 50.0 µM 8.85% | [11]; at 1.2 µM -7% | [11]; at 3.7 µM 6% | [11]; [17] 12% | [11]; at 11.0 µM -4% | [11]; at 33.0 µM 6% | [11]; [18] -24% | [11]; at 50.0 µM 30.9% | [12]; at 1.2 µM -24% | [12]; at 3.7 µM -23% | [12]; at 11.0 µM -22% | [12]; at 33.0 µM -26% | [12]; at 100.0 µM -17% | [13]; at 1.2 µM -5% | [13]; at 3.7 µM 2% | [13]; at 11.0 µM 0% | [13]; at 33.0 µM 11% | [13]; at 100.0 µM 39% | [15]; [17] 6% | [15]; [18] 2% | [15]; at 50.0 µM 59.4% | [16]; at 1.2 µM -11% | [16]; at 3.7 µM 1% | [16]; at 11.0 µM -12% | [16]; at 33.0 µM 5% | [16]; at 100.0 µM 63%
active: [1]; at 100.0 µM 74% | [5]; at 100.0 µM 77% | [6]; at 33.0 µM 92% | [6]; [18] 81% | [6]; at 50.0 µM 75.3% | [6]; at 100.0 µM 97% | [11]; at 100.0 µM 76%

CNC(=O)OCc1c(COC(=O)NC)c(-c2ccc(Cl)cc2)n2c1CCC2
active: [2]; at 100.0 µM 84% | [4]; at 100.0 µM 98% | [5]; at 100.0 µM 97%
inactive: [1]; at 1.2 µM -19% | [1]; at 3.7 µM -31% | [1]; at 11.0 µM -28% | [1]; at 33.0 µM -22% | [1]; at 100.0 µM 69% | [2]; at 1.2 µM -37% | [2]; at 3.7 µM -31% | [2]; at 11.0 µM -43% | [2]; at 33.0 µM -47% | [3]; at 1.2 µM -21% | [3]; at 3.7 µM -23% | [3]; at 11.0 µM -16% | [3]; at 33.0 µM -25% | [3]; at 100.0 µM -26% | [4]; at 1.2 µM -47% | [4]; at 3.7 µM -55% | [4]; at 11.0 µM -49% | [4]; at 33.0 µM -17% | [5]; at 1.2 µM -34% | [5]; at 3.7 µM -42% | [5]; [17] 21% | [5]; at 11.0 µM -40% | [5]; at 33.0 µM -30% | [5]; [18] 11% | [5]; at 50.0 µM 56.3% | [6]; at 1.2 µM -55% | [6]; at 3.7 µM -41%
